# Most compounds without a hit are left out; they make up all but 8.1% or so of the library.
# Gal4-VP16 FLuc = inhibits Gal4-VP16 luciferase reporter, ROR gamma counter-screen; 3.5% of 310,000 active; Drosophila S2 Gal4-VP16 UAS-luciferase, luminescence, 20 h; Potency, µM (top dose mostly 53.6 µM), for the others: at the highest dose activity, negative = inhibition, hits mostly inhibitors;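 further: Gal4-VP16 expression switched on by copper sulfate through the metallothionein promoter; on the % scale 0 is the no-effect control and ±100 the full control effect; nearly all actives have a fitted effect of over 50% in size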
# RORg inh = inhibitors of mouse ROR gamma transcriptional activity | P51450 | Drosophila S2 Gal4-RORgamma UAS-luciferase reporter, 20 h | Potency, µM (series often up to 53.6 µM), inactives show at the top dose activity change, negative = inhibition, actives largely listed as inhibitors | 5.4% of 310,000 active | AID 2551; further: on the % scale 0 is the no-effect control and ±100 the full control effect; nearly all actives have a fitted effect of over 60% in size
#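 Read-out: Photinus luciferase luminescence; inhibitors lower reporter signal. Insect Schneider cells with Gal4-ROR gamma fusion under metallothionein promoter, UAS reporter; 700 uM final copper sulfate induction, 20 hr, ambient temperature.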
# PINK1 expr mod = changes PINK1 expression | 0.2% of 410,000 active | AID 624263 | Potency, µM (series often up to 76.6 µM), for the others: at the top dose activation (PINK1 increase), usual class: activators | PINK1 immunofluorescence, high-content cytometry, 24 h; active means well fitted activation curve with a large enough effect; inconclusive means small, poorly fitted or top-dose-only effect; cell line not stated here; further: % of control where 0% means no effect; nearly all actives have a fitted effect of over 65% in size
#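 PINK1 protein level read as immunofluorescence by microplate cytometer in a fixed, stained stable cell line after 24 h exposure to five compound concentrations, with CCCP as control.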
# Epigenetic reg = derepresses silenced GFP reporter in murine cells | murine LDR cells, GFP reporter derepression, 30 h | AID 1865 | Potency, µM (highest dose often 53.9 µM), for inactives: at the highest dose GFP activation, most hits filed as activators | 0.2% of 280,000 active; further: % of control where 0% means no effect; nearly all actives have a fitted effect of over 60% in size
#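 Reporter derepression read as number of fluorescent GFP-positive objects, 20-120 um in size, counted by laser-scanning cytometer. Mouse LDR line with an epigenetically silenced CMV-GFP locus; compound incubation 30 h, 37 C.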
# ClpP mod = qHTS Assay for Activators of ClpP. ATP-dependent Clp protease proteolytic subunit (Bacillus subtilis (strain 168)), P80244. purified B. subtilis ClpP, FRET peptide cleavage, 20 min. Potency, µM (doses to about 57.5 µM), inactives show top-dose activity change, negative = active. 1.9% of 340,000 active. AID 651965, 2013; active means well fitted falling curve with a large enough effect; inconclusive means small, poorly fitted or top-dose-only effect; inactive means no such curve, though single readings can be large or run the other way; further: the source files actives as falling curves though it sought activators and does not explain the sign; nearly all actives have a fitted effect of over 65% in size
#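 ClpP 10 microg/mL final, pH 8 Tris/KCl buffer with BSA, glycerol, Tween-20; compound pinned in; FRET-FV substrate; RT 20 min; Ex320/Em430; ΔFRET vs ADEP 5.8 microM, DMSO, no enzyme.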
# Sfp inh = Sfp phosphopantetheinyl transferase inhibition | Q9F4F7 | Biochemical Sfp PPTase activity, qHTS | Potency, µM, for the others: largest response in the series, negative = inhibition, hits mostly inhibitors | 3.5% of 310,000 active | AID 1490;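 further: the enzyme is Sfp with the accession as filed and its product quenches rhodamine fluorescence; 0% = enzyme reaction without inhibitor and -100% = no enzyme wells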
#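 Buffer: 50 mM Hepes-Na pH 7.6, 10 mM MgCl2, 0.01% Nonidet P-40, 0.01% BSA. Enzyme 15 nM, pre-exposed to compound 15 min; substrates then added and fluorescence change tracked over 30 min.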
# * = called active by the depositor; ? = inconclusive; . = not tested or not shown; [ ] = dose if it differs, or a comment. Unless noted, the call rests on the fitted dose curve; in most records, active means well fitted curve in the direction sought with a large enough effect; inconclusive means small, poorly fitted or top-dose-only effect, or another doubt; inactive means no such curve, though single readings can be large; an effect the other way counts as inactive or inconclusive. Potency means the concentration at half of the fitted maximal effect.
SMILES,Gal4-VP16 FLuc,RORg inh,PINK1 expr mod,Epigenetic reg,ClpP mod,Sfp inh
Cc1ccc(/C=C(\C#N)c2nc3ccccc3[nH]2)s1,10µM*,?,.,12.8%,0.2%,-1.0%
COc1ccc2nc(NC(=O)c3cc(=O)c4cc(C)c(C)cc4o3)sc2c1,.,.,1.1%,-1.9%,-0.4%,.
Cc1ccc(NC(=O)CSc2ccc(-c3sc(-c4ccccc4)nc3C)nn2)cc1F,.,.,0.8%,-4.0%,-10.3%,.
CCCCNC(=O)CN1CCN(c2ncc(NC(=O)c3ccc(Cl)cc3)cc2C(=O)O)CC1,.,.,2.5%,1.3%,1.3%,.
Cc1cccc(N2C(=O)C(CC(=O)Nc3cccc(F)c3)N(Cc3cccs3)C2=O)c1 (centres undefined),.,.,0.5%,-1.4%,1.3%,.
COc1cc2nc(SCc3ccc(F)cc3)n(Cc3cccs3)c(=N)c2cc1OC,?,-0.7%,2.4%,2.5%,?,8.6%
CCc1ccc(Oc2nc3c(C)cccn3c(=O)c2/C=C(\C#N)c2nc3ccccc3[nH]2)cc1,.,.,?,11.2µM*,-4.1%,.
Cc1cc(C2=NNC(=NCc3ccccc3)SC2)c(C)n1-c1c(C)n(C)n(-c2ccccc2)c1=O,4.5%,25.2%,2.5%,0.0%,.,-3.3%
COc1cc2ccccc2cc1C(=O)O,-25.7%,-3.0%,-0.9%,0.0%,?,18.0%
CCOc1ccc(-c2c(C(=O)N/N=C/c3ccc(C)cc3)nnn2-c2nonc2N)cc1,-9.7%,-32.8%,0.4%,-1.0%,-28.1%,-0.4%
CCCCCCCCCC[n+]1ccc(/C=C/c2c[nH]c3ccccc23)cc1,.,.,.,.,1.5%,.
CC(=O)N1CC[n+]2c(-c3ccc(Cl)cc3)csc21,2.5%,-2.8%,-0.9%,0.0%,0.2%,?
CCc1ccccc1NC(=O)Cn1nc(-c2cc(C)ccc2C)c2c(c1=O)CCCC2,.,.,-0.5%,-1.0%,0.6%,.
O=S1(=O)c2ccccc2N=NN1Cc1ccc(Cl)cc1,16.0%,-6.4%,0.6%,1.7%,2.0%,50.1µM*
CCCc1nn(-c2ccccc2)c2c1C(c1cccs1)C(C#N)=C(N)O2 (centres undefined),1.4%,12.6µM*,9.4%,-1.4%,0.3%,2.7%
COc1ccc(-n2nnc3c(SCC(=O)Nc4ccc5c(c4)OCCO5)ncnc32)cc1,?,7.94µM*,.,7.5%,.,12.6µM*
O=C(NCc1cccc(Cl)c1)c1cnc(N2CCCCC2)c2ccccc12,.,.,1.8%,1.4%,31.6µM*,.
COc1cccc(/C=c2/[nH]c(=O)/c(=C\c3cccc(OC)c3OC)[nH]c2=O)c1OC,.,.,1.8%,.,-10.1%,.
COc1cc(C(=O)N/N=C/c2cn(Cc3ccccc3)c3ccccc23)ccc1O,?,12.6µM*,1.4%,.,-11.4%,0.2%
COc1cc(C2CC(=O)Oc3ccc(O)cc32)cc(OC)c1OC (centres undefined),-11.5%,4.5%,.,-3.4%,.,50.1µM*
COCCNC(=S)Nc1ccccc1Cc1ccccc1,10µM*,3.55µM*,1.7%,0.0%,1.0%,-0.4%
CCOC(=O)c1c(NC(=O)CSc2nc3ccccc3o2)sc(C)c1C,-0.7%,8.7%,?,-1.1%,-1.4%,44.7µM*
COC(=O)NC(=S)Nc1ccc(Oc2ccc(Cl)cc2)c(Cl)c1,5.01µM*,4.47µM*,.,0.7%,0.1%,-7.7%
C=C(C)C(=O)OC1(C(F)(F)F)Oc2cc(C)ccc2NC1=O (centres undefined),?,14.1µM*,-0.3%,?,-1.2%,13.0%
CCC(=O)N1CCc2cc(Br)cc(S(=O)(=O)N3CCCC(C(=O)Nc4ccc(C)c(F)c4)C3)c21 (centres undefined),.,.,3.5%,-1.8%,-3.9%,.
SMILES,Gal4-VP16 FLuc,RORg inh,PINK1 expr mod,Epigenetic reg,ClpP mod,Sfp inh
CC(=O)c1cccc(NC(=S)NC(=O)c2ccc(C)cc2Cl)c1,12.6µM*,11.2µM*,0.1%,-5.1%,-0.8%,-11.8%
COc1ccc(/C=C2/SC(=S)N(CCCC(=O)Nc3ccccc3C(=O)O)C2=O)cc1,3.55µM*,1.41µM*,-0.9%,.,.,27.2%
CCOC(=O)c1sc(-c2ccccc2)cc1NC(=O)Nc1ccccc1,?,17.4%,15.2%,2.1%,?,6.9%
CCOC(=O)c1ccc(NC(=O)c2cn3c4c(ccc(Cl)c4c2=O)OC(C)C3)cc1 (centres undefined),.,.,-1.0%,-0.4%,0.5%,.
CCOC(=O)c1c(-c2ccc(C)o2)csc1NC(=O)CN1CCN(CC)CC1,5.1%,-1.2%,-7.1%[38.3 µM],0.0%,0.5%,-15.8%
COc1cccc2c(=O)c(C/C=C(/C)Cl)c(C)[nH]c12,-3.8%,?,-1.2%,-2.6%,15.8µM*,-11.3%
COc1cccc(/C=C/c2ccnc3ccccc23)c1OC,.,.,0.7%,.,?,.
Cc1cc(C)cc(C(=O)NCCc2sc(-c3ccc(F)cc3)nc2C)c1,.,.,-0.3%,-3.0%,-12.4%,.
CN(C)S(=O)(=O)c1ccc(Cl)c(NC(=O)CSc2nc3c(cc2C#N)C(=O)CCC3)c1,-2.0%,0.7%,6.5%,25.1µM*,-0.8%,-9.9%
CC(=N\NC(=O)c1ccc([N+](=O)[O-])cc1)/C(=N/O)C(=O)Nc1ccccc1,6.31µM*,3.98µM*,-0.4%,.,0.6%,0.2%
COc1ccc(Cl)cc1-n1cc(-c2ccccc2)nc1SCC(=O)Nc1ccc(C)cc1,.,.,0.4%,0.0%,-0.2%,.
Cc1ccc(C)c(N2CCN(C(=O)CCn3c(=O)c4cccn4c4cccnc43)CC2)c1,.,.,3.1%,2.0%,-24.6%,.
Cc1ccnc2c(Cl)c(Cl)ccc12,.,.,.,.,-0.4%,.
Cc1ccc(-c2c(C(=O)N/N=C/c3ccoc3)nnn2-c2nonc2N)cc1,?,11.2µM*,1.0%,.,-2.4%,16.8%
O=C(Nc1ncccc1O)c1cc2ccccc2o1,.,.,0.8%,.,-4.5%,.
COc1cccc(CN2C(=O)CN(C3CCCCC3)C(=O)C2c2ccc(OC)c(OC)c2)c1 (centres undefined),.,.,3.9%,4.7%,-1.9%,.
Cc1nn(-c2ccccn2)c2c1-c1nc(N)sc1CC2,.,.,-0.9%,.,?,.
Fc1ccccc1COc1ccc(Br)cc1CNCc1cccnc1,0.7%,4.0%,0.4%,0.9%,.,-16.1%
CCN1CCc2c(sc3c2c(NCc2ccco2)nc2nnnn23)C1,-7.2%,-2.1%,0.7%,-1.5%,12.6µM*,?
Cc1cccc(-c2nn3c(=O)cc(CN4CCN(S(=O)(=O)c5ccc(Cl)cc5)CC4)nc3s2)c1,.,.,0.8%,-0.5%,-6.2%,.
COc1ccc(/C=N/Nc2ncc(C(F)(F)F)cc2Cl)cc1OC,3.55µM*,?,4.6%,7.7%,?,?

# Bioassay records from PubChem BioAssay.
